# About 83,000 compounds went through this panel and 20% of them were active in at least one assay; those are over-represented in the sample as a whole.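 Percent growth is the endpoint: 0 to 100 indicates growth inhibition (40 means 60% inhibition), 0 means no net growth, and negative values indicate cell death.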 Active and inactive are the calls of the source. How the source made its calls: active means growth percent below 10; inactive means the rest.
# Tested on: KM12 colon
# Experiment: NCI-60 one-dose screen, 48 h (100 = growth as untreated, 0 = no growth, -100 = all killed)
# Conditions: 10 µM
row,Compound,growth
1,COc1cc2c3c(n([C@@H]4CCOC4)c(=O)c2cc1OC)-c1cc2c(cc1C3=O)OCO2,62.4% (inactive)
2,COc1ccc(-c2cc(-c3ccccc3)nc(SCCCCCCC(=O)NO)n2)cc1,60.3% (inactive)
3,COc1ccc(-c2nn(-c3cccc(Cl)c3)cc2-c2c(C#N)c(=O)n3[nH]c(-c4ccccc4)nc3c2C#N)cc1,94% (inactive)
4,Clc1nc2ccccc2cc1Cn1nnc(Cc2ccccc2)n1,66.3% (inactive)
5,CN1CCc2c(sc3nc4n(-c5ccc(Cl)cc5)cnn4c(=O)c23)C1,103% (inactive)
6,O=C(CCCCNC(=O)c1nc(-c2ccccc2)n(-c2ccccc2)n1)NO,92.9% (inactive)
7,Cc1c2c[n+](C(C)C)ccc2c(C)c2c1[nH]c1ccccc12,8.68% (active)
8,Cc1c2cnccc2c(C)c2c1c1cc(O)ccc1n2C(C)C,3.74% (active)
9,CC(C)(C)OC(=O)CN1CCc2c(sc3ncnc(N/N=C/c4cccc5ccccc45)c23)C1,53.1% (inactive)
10,Nc1nc(-c2cccnc2)nc2c1sc(=S)n2-c1ccccc1,99% (inactive)
11,CC(C)(C)OC(=O)N1CCc2c(sc3ncnc(N/N=C/c4cccc(Br)c4)c23)C1,62.3% (inactive)
12,O=C(CCCSc1nc(-c2ccc(Cl)cc2)cc(-c2ccc(Cl)cc2)n1)NO,26.3% (inactive)
13,CN1CCc2c(sc3nc4n(-c5ccc(Cl)cc5)c(=O)[nH]n4c(=O)c23)C1,100% (inactive)
14,CCNc1nc(C(F)(F)F)nc2c1sc(=S)n2-c1ccccc1,89.2% (inactive)
15,IC(I)I,104% (inactive)
16,c1cncc(-c2csc(-c3c[nH]c4ccccc34)n2)c1,81.8% (inactive)
17,Cc1ccc(NC(=S)NNC(=S)Nc2ccc(C)cc2)cc1,60.5% (inactive)
18,Cc1ccc(C2=NN(c3ccc(S(C)(=O)=O)cc3)C(=O)CC2)cc1,35% (inactive)
19,CCc1ccc(C2=NN(c3ccc(S(C)(=O)=O)cc3)C(=O)CC2)cc1,17.3% (inactive)
20,COc1ccc(-c2nn(-c3cccc(Cl)c3)cc2/C=C2\NC(=S)N(c3ccc(Cl)cc3)C2=O)cc1,26.6% (inactive)
21,COc1ccc(-c2nn(-c3cccc(Cl)c3)cc2-c2c(C#N)c(=O)n3[nH]c(-c4ccc(C)cc4)nc3c2C#N)cc1,55.1% (inactive)
22,c1cnc2[nH]cc(-c3nc(-c4ccsc4)cs3)c2c1,88.9% (inactive)
23,O=C1NC(=O)c2c(CCCSc3nc4ccccc4c(=O)n3CCc3ccccc3)cccc21,100% (inactive)
24,CCOC(=O)c1sc2ncnc(Nc3ccc4c(cnn4C(=O)Nc4ccc(C)c(Cl)c4)c3)c2c1C,95.4% (inactive)
25,Nc1ccccc1NC(=O)c1ccc(CCCC(=O)Nc2ccc(C3CC3N)cc2)cc1 (configuration not stated),45.2% (inactive)
26,Cc1c(O)c(=O)ccn1C1CCC(CC2CCC(n3ccc(=O)c(O)c3C)CC2)CC1 (configuration not stated),46.5% (inactive)
27,Cc1c2cnccc2c(C)c2c1oc1ccccc12,81.7% (inactive)

# From PubChem BioAssay (NCI)
